“And” between values parts separate entries of the source, which are not always exact repeats. Equal values may be shown once. Some compounds were tested as several samples or in several runs, with calls that do not always agree. The source made the active and inactive calls. The calls were made as follows: active = hit-call score of the fitted dose curve at least 0.9, where 1 is the maximum; inactive = score below 0.9.

Read-out in the first experiment: TIMP metallopeptidase inhibitor 1 (TIMP1), TIMP1 (gene 7076)
Put plainly: BSK_hDFCGF_TIMP1: BioMAP Diversity Plus: hDFCGF Assay for TIMP metallopeptidase inhibitor 1 (TIMP1) Biomarker Activity (AID 2283062). The settings on record: primary human foreskin fibroblasts; actives raise or lower the signal. Summed up: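 Fibroblasts from human foreskin are treated with test chemical and harvested at 24 h. TIMP-1 is quantified by ELISA, and gain or loss of signal is scored against DMSO.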
With `O=C(O)CCCOc1ccc(Cl)cc1Cl`, the outcome was inactive.
As to `O=C(O)C(F)(F)C(F)(F)C(F)(F)C(F)(F)C(F)(F)C(F)(F)C(F)(F)F`, the result was inactive.
Turning to `COc1nn(CSP(=S)(OC)OC)c(=O)s1`, the outcome was inactive.
As for `CC1(c2ccc(Oc3ccccc3)cc2)OC(=O)N(Nc2ccccc2)C1=O` (stereo not drawn), the result was inactive.
Same read-out and setting: the same measure for `ClC1C(Cl)C(Cl)C(Cl)C(Cl)C1Cl` (stereo not drawn): “inactive”.
In the case of `N#CN`, the result was inactive.
Consider `COC(=O)c1ccccc1S(=O)(=O)NC(=O)N(C)c1nc(C)nc(OC)n1`, for which the outcome was inactive.
Still for that read-out and setting: under `O=C(NC(=O)c1c(F)cccc1F)Nc1ccc(OC(F)(F)C(F)OC(F)(F)F)c(Cl)c1` (stereo not drawn) stands “inactive”.
Same read-out and setting: the same measure for `CNC(=O)/C=C(\C)OP(=O)(OC)OC`: “inactive”.
On to `O=S(=O)(O)C(F)(F)C(F)(F)C(F)(F)C(F)(F)C(F)(F)C(F)(F)C(F)(F)C(F)(F)F`, for which the AC50 is 0.485 µM (active) and the result was inactive.
As to `COc1cc(OC)nc(NC(=O)NS(=O)(=O)c2cc(NC=O)ccc2C(=O)N(C)C)n1`, the result was inactive.
Still for that read-out and setting: the same measure for `O=C(O)COc1ccc(Cl)cc1Cl`: “inactive”; for `CC1(C)C(C=C(Cl)Cl)C1C(=O)OC(C#N)c1ccc(F)c(Oc2ccccc2)c1` (stereo not drawn): “inactive”.
On the same count and under the same terms, under `CCN(CC)C(=O)SCc1ccc(Cl)cc1` stands “inactive”.
Turning to `Oc1cc(Cl)ccc1Oc1ccc(Cl)cc1Cl`, the AC50 was 20 µM (active) [middle of 4 runs].
For `C[C@H]1[C@H](c2ccc(Cl)cc2)SC(=O)N1C(=O)NC1CCCCC1`, the result was inactive.
On to `CC(C)(C)C(O)/C(=C\c1ccc(Cl)cc1Cl)n1cncn1` (stereo not drawn), for which the AC50 was 25.7 µM (active).
As to `CCC(C)(NC(=O)c1cc(Cl)c(C)c(Cl)c1)C(=O)CCl` (stereo not drawn), the AC50 is 34.3 µM (active).
Take `COC(=O)c1ccccc1CS(=O)(=O)NC(=O)Nc1nc(OC)cc(OC)n1`: the outcome was inactive.
Same read-out and setting: under `COC(=O)c1ccccc1S(=O)(=O)NC(=O)Nc1nc(C)nc(OC)n1` stands “inactive”; under `CC(C)OC(=O)Nc1cccc(Cl)c1`, “inactive”.
Turning to `CCOc1nc(NC)nc(NC(=O)NS(=O)(=O)c2ccccc2C(=O)OC)n1`, the AC50 was 25.5 µM (active).
For the compound `O=C(Nc1ccccc1)Nc1cnns1`, the result was inactive.
For `CNC(=O)Oc1ccccc1OC(C)C`, the result was inactive.
With `O=[N+]([O-])c1c(Cl)c(Cl)c(Cl)c(Cl)c1Cl`, the result was inactive.

Read-out in another experiment: Monokine induced gamma interferon (MIG), CXCL9 (gene 4283)
Put plainly: BSK_hDFCGF_MIG: BioMAP Diversity Plus: hDFCGF Assay for Monokine induced gamma interferon (MIG) Biomarker Activity (AID 2283063). Conditions: primary human foreskin fibroblasts; actives raise or lower the signal. Summed up: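 MIG signal, determined by ELISA, reflects 24 h chemical exposure of human skin primary fibroblasts. DMSO serves as negative control and baseline.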
Consider `O=C(O)CCCOc1ccc(Cl)cc1Cl`, for which the result was inactive.
In the case of `O=C(O)C(F)(F)C(F)(F)C(F)(F)C(F)(F)C(F)(F)C(F)(F)C(F)(F)F`, the AC50 was 30 µM (active) and the result was inactive.
On to `COc1nn(CSP(=S)(OC)OC)c(=O)s1`, for which the outcome was inactive.
Still for that read-out and setting: under `CC1(c2ccc(Oc3ccccc3)cc2)OC(=O)N(Nc2ccccc2)C1=O` (stereo not drawn) stands “inactive”; under `ClC1C(Cl)C(Cl)C(Cl)C(Cl)C1Cl` (stereo not drawn), “inactive”.
The same measure, in the same setting: under `N#CN` stands “inactive”.
Turning to `COC(=O)c1ccccc1S(=O)(=O)NC(=O)N(C)c1nc(C)nc(OC)n1`, the outcome was inactive.
As to `O=C(NC(=O)c1c(F)cccc1F)Nc1ccc(OC(F)(F)C(F)OC(F)(F)F)c(Cl)c1` (stereo not drawn), the result was inactive.
On the same count and under the same terms, the same measure for `CNC(=O)/C=C(\C)OP(=O)(OC)OC`: “inactive”.
Take `O=S(=O)(O)C(F)(F)C(F)(F)C(F)(F)C(F)(F)C(F)(F)C(F)(F)C(F)(F)C(F)(F)F`: the AC50 was 30 µM (active) and 50.4 µM (active); the result was inactive.
On to `COc1cc(OC)nc(NC(=O)NS(=O)(=O)c2cc(NC=O)ccc2C(=O)N(C)C)n1`, for which the result was inactive.
On to `O=C(O)COc1ccc(Cl)cc1Cl`, for which the outcome was inactive.
Consider `CC1(C)C(C=C(Cl)Cl)C1C(=O)OC(C#N)c1ccc(F)c(Oc2ccccc2)c1` (stereo not drawn), for which the result was inactive.
Same read-out and setting: under `CCN(CC)C(=O)SCc1ccc(Cl)cc1` stands “inactive”.
For `Oc1cc(Cl)ccc1Oc1ccc(Cl)cc1Cl`, the AC50 is 20.4 µM (active) and 14.1 µM (active) and 23.9 µM (active).
With `C[C@H]1[C@H](c2ccc(Cl)cc2)SC(=O)N1C(=O)NC1CCCCC1`, the outcome was inactive.
Turning to `CC(C)(C)C(O)/C(=C\c1ccc(Cl)cc1Cl)n1cncn1` (stereo not drawn), the result was inactive.
On to `CCC(C)(NC(=O)c1cc(Cl)c(C)c(Cl)c1)C(=O)CCl` (stereo not drawn), for which the AC50 is 6.77 µM (active).
`COC(=O)c1ccccc1CS(=O)(=O)NC(=O)Nc1nc(OC)cc(OC)n1`: the result was inactive.
Still for that read-out and setting: under `COC(=O)c1ccccc1S(=O)(=O)NC(=O)Nc1nc(C)nc(OC)n1` stands “inactive”; under `CC(C)OC(=O)Nc1cccc(Cl)c1`, “inactive”; under `CCOc1nc(NC)nc(NC(=O)NS(=O)(=O)c2ccccc2C(=O)OC)n1`, “inactive”.
Regarding `O=C(Nc1ccccc1)Nc1cnns1`, the result was inactive.
The same measure, in the same setting: the same measure for `CNC(=O)Oc1ccccc1OC(C)C`: “inactive”.
Turning to `O=[N+]([O-])c1c(Cl)c(Cl)c(Cl)c(Cl)c1Cl`, the AC50 was 29.3 µM (active).

Read-out in the next experiment: Matrix Metallopeptidase 1 (MMP1), MMP1 (gene 4312)
Put plainly: BSK_hDFCGF_MMP1: BioMAP Diversity Plus: hDFCGF Assay for Matrix Metallopeptidase 1 (MMP1) Biomarker Activity (AID 2283064). Conditions: primary human foreskin fibroblasts; actives raise or lower the signal. Summed up: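 hDFCGF primary fibroblasts (human foreskin); chemical added; 24 h; MMP1 by ELISA; bidirectional fit vs DMSO.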
With `O=C(O)CCCOc1ccc(Cl)cc1Cl`, the result was inactive.
On the same count and under the same terms, the same measure for `O=C(O)C(F)(F)C(F)(F)C(F)(F)C(F)(F)C(F)(F)C(F)(F)C(F)(F)F`: “inactive”.
For `COc1nn(CSP(=S)(OC)OC)c(=O)s1`, the result was inactive.
For the compound `CC1(c2ccc(Oc3ccccc3)cc2)OC(=O)N(Nc2ccccc2)C1=O` (stereo not drawn), the result was inactive.
On the same count and under the same terms, the same measure for `ClC1C(Cl)C(Cl)C(Cl)C(Cl)C1Cl` (stereo not drawn): “inactive”; for `N#CN`: “inactive”.
The same measure, in the same setting: the same measure for `COC(=O)c1ccccc1S(=O)(=O)NC(=O)N(C)c1nc(C)nc(OC)n1`: “inactive”.
For the compound `O=C(NC(=O)c1c(F)cccc1F)Nc1ccc(OC(F)(F)C(F)OC(F)(F)F)c(Cl)c1` (stereo not drawn), the result was inactive.
Same read-out and setting: under `CNC(=O)/C=C(\C)OP(=O)(OC)OC` stands “inactive”; under `O=S(=O)(O)C(F)(F)C(F)(F)C(F)(F)C(F)(F)C(F)(F)C(F)(F)C(F)(F)C(F)(F)F`, “inactive”; under `COc1cc(OC)nc(NC(=O)NS(=O)(=O)c2cc(NC=O)ccc2C(=O)N(C)C)n1`, “inactive”.
Regarding `O=C(O)COc1ccc(Cl)cc1Cl`, the result was inactive.
Regarding `CC1(C)C(C=C(Cl)Cl)C1C(=O)OC(C#N)c1ccc(F)c(Oc2ccccc2)c1` (stereo not drawn), the outcome was inactive.
Regarding `CCN(CC)C(=O)SCc1ccc(Cl)cc1`, the outcome was inactive.
For the compound `Oc1cc(Cl)ccc1Oc1ccc(Cl)cc1Cl`, the AC50 was 29.9 µM (active) and 12.3 µM (active) and 26.1 µM (active).
Same read-out and setting: the same measure for `C[C@H]1[C@H](c2ccc(Cl)cc2)SC(=O)N1C(=O)NC1CCCCC1`: 5.43 µM (active).
For `CC(C)(C)C(O)/C(=C\c1ccc(Cl)cc1Cl)n1cncn1` (stereo not drawn), the outcome was inactive.
`CCC(C)(NC(=O)c1cc(Cl)c(C)c(Cl)c1)C(=O)CCl` (stereo not drawn): the AC50 is 30.4 µM (active).
For `COC(=O)c1ccccc1CS(=O)(=O)NC(=O)Nc1nc(OC)cc(OC)n1`, the result was inactive.
On to `COC(=O)c1ccccc1S(=O)(=O)NC(=O)Nc1nc(C)nc(OC)n1`, for which the outcome was inactive.
Turning to `CC(C)OC(=O)Nc1cccc(Cl)c1`, the result was inactive.
`CCOc1nc(NC)nc(NC(=O)NS(=O)(=O)c2ccccc2C(=O)OC)n1`: the AC50 is 20 µM (active).
Regarding `O=C(Nc1ccccc1)Nc1cnns1`, the outcome was inactive.
In the case of `CNC(=O)Oc1ccccc1OC(C)C`, the AC50 was 2.38 µM (active).
For the compound `O=[N+]([O-])c1c(Cl)c(Cl)c(Cl)c(Cl)c1Cl`, the half-maximal activity concentration (AC50) was 0.255 µM (active).

Broadly, the AC50 is the concentration at which the activity in the assay is half-maximal.
